Rows were chosen to be rich in hits. Some 12% of all compounds tested hit in one or more screens of this group.
JMJD2A Tudor inh – blocks the human JMJD2A Tudor domain | O75164 | AlphaScreen JMJD2A-Tudor / H3K4me3 peptide binding | Potency, µM (doses to about 114 µM), without a hit: at the highest dose activity change, negative = inhibition, usual class: inhibitors | hit rate 4.4% among 390,000; further: on the % scale 0 is the no-effect control and ±100 the full control effect; nearly all actives have a fitted effect of over 50% in size
Target sequence (O75164 whole entry, looked up, the tested form may be a part): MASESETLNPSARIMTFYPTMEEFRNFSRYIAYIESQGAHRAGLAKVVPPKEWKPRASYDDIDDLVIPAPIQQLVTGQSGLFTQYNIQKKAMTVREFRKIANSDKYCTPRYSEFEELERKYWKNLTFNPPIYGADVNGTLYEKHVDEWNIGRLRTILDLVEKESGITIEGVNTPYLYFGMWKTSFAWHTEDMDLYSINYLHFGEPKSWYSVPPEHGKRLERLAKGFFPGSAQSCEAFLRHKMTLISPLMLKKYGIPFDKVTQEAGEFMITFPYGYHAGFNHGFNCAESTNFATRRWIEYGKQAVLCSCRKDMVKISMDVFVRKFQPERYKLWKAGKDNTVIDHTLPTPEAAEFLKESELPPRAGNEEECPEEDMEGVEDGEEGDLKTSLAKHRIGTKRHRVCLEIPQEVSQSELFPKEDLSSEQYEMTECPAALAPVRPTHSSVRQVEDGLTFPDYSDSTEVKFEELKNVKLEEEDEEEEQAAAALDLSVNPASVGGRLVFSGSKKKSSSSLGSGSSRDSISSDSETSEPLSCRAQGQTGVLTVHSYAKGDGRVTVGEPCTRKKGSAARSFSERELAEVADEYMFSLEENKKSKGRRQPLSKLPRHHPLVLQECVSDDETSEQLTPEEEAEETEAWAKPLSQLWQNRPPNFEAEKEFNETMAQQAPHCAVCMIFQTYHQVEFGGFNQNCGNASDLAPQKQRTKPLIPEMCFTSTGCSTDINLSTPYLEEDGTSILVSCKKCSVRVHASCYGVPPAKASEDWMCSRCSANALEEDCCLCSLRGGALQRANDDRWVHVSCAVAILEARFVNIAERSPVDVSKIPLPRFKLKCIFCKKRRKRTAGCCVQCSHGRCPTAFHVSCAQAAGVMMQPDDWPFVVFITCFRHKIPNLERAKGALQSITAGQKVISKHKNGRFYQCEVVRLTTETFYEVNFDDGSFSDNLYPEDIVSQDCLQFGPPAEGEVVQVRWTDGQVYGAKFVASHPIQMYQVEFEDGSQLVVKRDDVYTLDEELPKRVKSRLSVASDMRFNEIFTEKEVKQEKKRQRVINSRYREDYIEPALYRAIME
Sfp inh – Sfp phosphopantetheinyl transferase inhibition | hit rate 3.5% among 310,000 | AID 1490 | Q9F4F7 | Biochemical Sfp PPTase activity, qHTS | Potency, µM, inactives show largest response in the series, negative = inhibition, most hits filed as inhibitors;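 further: the enzyme is Sfp with the accession as filed and its product quenches rhodamine fluorescence; 0% = enzyme reaction without inhibitor and -100% = no enzyme wells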
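Sfp 15 nM + cpd, 15 min RT; start w/ rhodamine-CoA 5 uM, BHQ-2-YbbR 12.5 uM (final); 50 mM Hepes pH 7.6, 10 mM MgCl2, 0.01% NP-40, 0.01% BSA; read 525/598 nm at 0 and 30 min.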
G9a block – blocks human histone lysine methyltransferase G9a; hit rate 8.8% among 350,000; Q96KQ7; G9a H3K9 monomethylation, AlphaScreen, 2 h; Potency, µM (titrated, usually from 102 µM), without a hit: at the top dose activity, negative = inhibition, usual class: inhibitors; further: on the % scale 0 is the no-effect control and ±100 the full control effect; nearly all actives have a fitted effect of over 75% in size
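Quantitative HTS format: methyltransferase activity on a biotin-tagged H3K9 peptide is measured by AlphaScreen, using a rabbit anti-monomethyl-H3K9 antibody with streptavidin donor and anti-IgG acceptor beads. Final levels are 20 nM enzyme, 500 nM peptide, 20 uM SAM; 2 h RT.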
PLK1 PBD inh – blocks phosphopeptide binding to human PLK1 polo-box domain; P53350; Plk1 PBD binding of FITC phosphopeptide, fluorescence polarization; Potency, µM, without a hit: max response, negative = inhibition, actives largely listed as inhibitors; hit rate 2.8% among 360,000; further: series mostly up to about 57 µM; on the % scale 0 is the no-effect control and ±100 the full control effect; nearly all actives have a fitted effect of over 65% in size
BAZ2B block – inhibitors of human BAZ2B bromodomain | Potency, µM (highest dose often 114 µM), for inactives: at the highest dose activity change, negative = inhibition, most hits filed as inhibitors | AID 504333 | AlphaScreen BAZ2B-H3K14Ac peptide displacement | hit rate 4.4% among 360,000; further: on the % scale 0 is the no-effect control and ±100 the full control effect; nearly all actives have a fitted effect of over 60% in size
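In this displacement format the biotinylated H3(5-23) peptide acetylated at Lys14 serves as ligand at 50 nM, with BAZ2B at 50 nM in PBS pH 7.4 containing 0.01% Tween-20. Donor and acceptor beads are 10 ug/mL final.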
HP1b chromo inh – HP1-beta chromodomain-methylated histone interaction inhibition; P83916; AlphaScreen HP1-beta / biotin-H3K9me3 peptide binding; Potency, µM (series often up to 114 µM), inactives show top-dose activity change, negative = inhibition, hits mostly inhibitors; hit rate 0.56% among 390,000; further: nearly all actives have a fitted effect of over 70% in size
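HP1-beta protein (50 nM final) preincubated 30 min at room temperature with biotinylated H3(1-18)K9me3 peptide (50 nM) in PBS pH 7.4, 0.01% Tween-20, then compound added for 30 min. AlphaScreen streptavidin donor/nickel chelate acceptor beads (10 ug/mL final), 30 min dark, luminescence read.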
* = called active by the depositor; [ ] = dose if it differs, or a comment. The call rests on the fitted dose curve; in most records, active means well fitted curve in the direction sought with a large enough effect; inconclusive means small, poorly fitted or top-dose-only effect, or another doubt; inactive means no such curve, though single readings can be large; an effect the other way counts as inactive or inconclusive. Potency means the concentration at half of the fitted maximal effect.

How did CCN(CC)CCCn1c2c(c(SCC(=O)Nc3cccc(C)c3C)nc1=O)CCC2 do in these assays?
JMJD2A Tudor inh: -12%; G9a block: inconclusive; PLK1 PBD inh: -6%; BAZ2B block: 14%; HP1b chromo inh: 22%

Results for CN(CCC1CCOCC1)C(=O)CC1C(=O)NCCN1Cc1ccccc1F (stereo not given) ?
JMJD2A Tudor inh: -10%; Sfp inh: 3%; G9a block: 8.9µM*; PLK1 PBD inh: -3%; BAZ2B block: -16%; HP1b chromo inh: 22%

Results for Cc1noc(C)c1COC(=O)CCCNC(=O)c1ccc(Cl)cc1 ?
JMJD2A Tudor inh: -18%; Sfp inh: 7%; G9a block: -12%; PLK1 PBD inh: -7%; BAZ2B block: -12%; HP1b chromo inh: 31%

Results for O=C1c2cccc3c([N+](=O)[O-])ccc(c23)C(=O)N1O ?
JMJD2A Tudor inh: inconclusive; Sfp inh: -21%; G9a block: inconclusive; PLK1 PBD inh: inconclusive; BAZ2B block: 50µM*; HP1b chromo inh: 14%

Results for Cc1n[nH]c(=S)n1-c1ccccc1 ?
JMJD2A Tudor inh: 89µM*; Sfp inh: -3%; PLK1 PBD inh: -19%; BAZ2B block: -31%; HP1b chromo inh: 20%

Results for Nc1ccc(CNc2ncn[nH]2)cc1 ?
JMJD2A Tudor inh: -6%[11.4 µM]; Sfp inh: 10%; G9a block: -11%[59 µM]; PLK1 PBD inh: 24µM*; BAZ2B block: 2%; HP1b chromo inh: -13%

What do the screens show for `COc1ccc(NC(=O)c2cnc(SCC(=O)Nc3nc4ccc(C)cc4s3)n(C)c2=O)cc1`?
JMJD2A Tudor inh: 2%; G9a block: 5%[59 µM]; BAZ2B block: 5%; HP1b chromo inh: 37%

How did Cn1c(Cn2nnc3ccccc32)nnc1SCC(=O)c1ccc(F)cc1 do in these assays?
JMJD2A Tudor inh: 45µM*; Sfp inh: inconclusive; G9a block: 35µM*; PLK1 PBD inh: -16%; BAZ2B block: -6%; HP1b chromo inh: 22%

Results for Cc1ccccc1C(=O)Nc1sc2c(c1C(=O)N1CCCCC1)CCC(C)C2 (stereo not given) ?
JMJD2A Tudor inh: -27%; G9a block: -33%[59 µM]; BAZ2B block: inconclusive; HP1b chromo inh: 9%

How did CCn1nnc2cc(C(=O)Nc3ccc(OC)cc3)ccc21 do in these assays?
JMJD2A Tudor inh: -8%; G9a block: 0%[59 µM]; BAZ2B block: -9%; HP1b chromo inh: 36%

How did Cc1ccc(NC(=O)c2ccccc2)s1 do in these assays?
JMJD2A Tudor inh: 14%; Sfp inh: -30%; G9a block: 25µM*; PLK1 PBD inh: -8%; BAZ2B block: -3%; HP1b chromo inh: 23%

How did O=C(NCc1ccco1)C1CCN(C(=O)N2CCOc3ccccc32)CC1 do in these assays?
JMJD2A Tudor inh: -8%; G9a block: 2%[59 µM]; BAZ2B block: 3%; HP1b chromo inh: 36%

What do the screens show for `CC(=O)/C(=N\Nc1ccccc1)Sc1nnc(-c2ccccc2)n1-c1ccccc1`?
JMJD2A Tudor inh: 32µM*; Sfp inh: -27%; G9a block: 10µM*; PLK1 PBD inh: 1%; BAZ2B block: -11%; HP1b chromo inh: 52%

Results for Cc1ccc(N2C(=O)CS(=O)(=O)C23C(=O)Nc2ccccc23)cc1C (stereo not given) ?
JMJD2A Tudor inh: -11%; G9a block: 16µM*; BAZ2B block: 8%[57.1 µM]; HP1b chromo inh: 21%

How did COc1ccc(N2CCN(c3csc4ccc(Cl)cc4c3=O)CC2)cc1 do in these assays?
JMJD2A Tudor inh: inconclusive; G9a block: -51%[59 µM]; BAZ2B block: 50µM*; HP1b chromo inh: -13%[57 µM]

What do the screens show for `Cc1c(-c2nsc(NC(=O)c3cccs3)n2)nnn1-c1ccc(Cl)cc1`?
JMJD2A Tudor inh: -24%; G9a block: -29%[59 µM]; BAZ2B block: -35%; HP1b chromo inh: -17%

What do the screens show for `COc1ccccc1-n1cc(-c2ccc(C)cc2)[nH]c1=S`?
JMJD2A Tudor inh: inconclusive; Sfp inh: -6%; G9a block: inconclusive; PLK1 PBD inh: -6%; BAZ2B block: inconclusive; HP1b chromo inh: -22%

Results for O=C(OCC(=O)N1CCN(c2ccccc2)CC1)c1ccc(O)cc1O ?
JMJD2A Tudor inh: -9%; Sfp inh: -7%; PLK1 PBD inh: 4%; BAZ2B block: 16%; HP1b chromo inh: 55%
